Calls of active or inactive are those of the source. The calls were made as follows: active = hit-call score of the fitted dose curve at least 0.9, where 1 is the maximum; inactive = score below 0.9.
What was measured:
[1] = APR_HepG2_CellCycleArrest_24hr: Apredica 24-hour HepG2 Assay for Cell Cycle Arrest (AID 2282905); settings: imaging, actives raise or lower the signal;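 also: cell cycle arrest scored as ratio of 2N to 4N nuclear DNA content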
In short: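 After 24 h exposure at 0.39–200 uM in 0.5% DMSO, fixed cells received Hoechst 33342 staining. Imaging quantified per-nucleus DNA content; gain or loss fitted against DMSO controls.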

[2] = APR_HepG2_NuclearSize_24hr: Apredica 24-hour HepG2 Assay for Nuclear Size (AID 2282907); settings: high-content imaging, actives raise or lower the signal
In short: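 Nuclear size from Hoechst 33342-stained, formaldehyde-fixed HepG2 nuclei imaged by high-content microscopy, after 24 h dosing at ten concentrations from 0.39 to 200 uM in 0.5% DMSO; gain or loss relative to DMSO baseline.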

[3] = APR_HepG2_CellLoss_24hr: Apredica 24-hour HepG2 Assay for Cell Loss (AID 2282908); settings: high-content imaging;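 as to AC50: fit in both directions so a hit may be cell loss or gain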
In short: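 Nuclei stained with Hoechst 33342 after formaldehyde fixation (3.7%) were imaged at 20x to count cells. Exposure lasted 24 hr, at ten concentrations from 0.39 to 200 uM in duplicate, with 0.5% v/v DMSO. Fit bidirectional, relative to DMSO.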

[4] = APR_HepG2_MicrotubuleCSK_24hr: Apredica 24-hour HepG2 Assay for Microtubule CSK Stabilty (AID 2282909); settings: HepG2 microtubule cytoskeleton imaging, actives raise or lower the signal
In short: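 Fixed HepG2 cells were stained for alpha-tubulin and imaged after 24 hr exposure to ten concentrations spanning 0.39–200 uM in 0.5% DMSO. Signal change was fitted in both directions relative to DMSO; taxol was the positive control.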

[5] = APR_HepG2_MitoticArrest_24hr: Apredica 24-hour HepG2 Assay for Mitotic Arrest (AID 2282910); settings: high-content imaging, actives raise or lower the signal
In short: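 Treatment lasted 24 hr in the human HepG2 line at 0.39–200 uM, solvent held at 0.5% DMSO. Fixed cells were stained with Hoechst 33342 and anti-phospho-histone H3, imaged at 20x, and analysed by gain- or loss-of-signal fitting against DMSO.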

[6] = APR_HepG2_MitoMembPot_24hr: Apredica 24-hour HepG2 Assay for Mitochondrial Membrane Potential (AID 2282911); settings: imaging, actives raise or lower the signal
In short: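 Mitochondrial membrane potential imaged via MitoTracker Red CMXRos (250 nM, 30 min pre-fixation) in fixed HepG2 cells with Hoechst nuclear identification. Ten concentrations 0.39–200 uM, 24 h treatment, 0.5% DMSO; CCCP as positive control.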

[7] = APR_HepG2_MitoMass_24hr: Apredica 24-hour HepG2 Assay for Mitochondrial Mass (AID 2282912); settings: high-content imaging, actives raise or lower the signal
In short: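 Endpoint is MitoTracker Red CMXRos (250 nM, 30 min, pre-fixation) intensity from 20x high-content imaging, nuclei located by Hoechst. Human HepG2 cells received ten concentrations from 0.39 to 200 uM in 0.5% DMSO for 24 hr, duplicate wells. Bidirectional fit relative to DMSO.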

[8] = APR_HepG2_CellCycleArrest_72hr: Apredica 72-hour HepG2 Assay for Cell Cycle Arrest (AID 2282914); settings: high-content imaging, actives raise or lower the signal
In short: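 Read-out: nuclear DNA content from Hoechst 33342 high-content imaging (20x, six fields/well) after 3.7% formaldehyde fixation, fitted bidirectionally against DMSO. Treatment was 72 h in HepG2, ten concentrations 0.39–200 uM, duplicate, 0.5% DMSO.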

[9] = APR_HepG2_CellLoss_72hr: Apredica 72-hour HepG2 Assay for Cell Loss (AID 2282915); settings: high-content imaging
In short: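 HepG2 cells were exposed for 72 hr to compounds at 0.39–200 uM (ten concentrations, duplicate) in 0.5% v/v final DMSO. Nuclei were stained with Hoechst 33342 after 3.7% formaldehyde fixation, imaged at 20x, and counted; fits bidirectional versus DMSO.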

[10] = APR_HepG2_p53Act_24hr: Apredica 24-hour HepG2 Assay for p53 Activation (AID 2282913); settings: high-content imaging, actives raise or lower the signal;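 also: p53 protein immunofluorescence averaged per cell in HepG2 with Hoechst nuclei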
In short: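 Fluorescence imaging of formaldehyde-fixed HepG2 cells labelled for p53 and with Hoechst, 24 h after dosing (0.39–200 uM, duplicate wells, 0.5% v/v DMSO). Signal fitted in both directions relative to DMSO.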

## CCCCCCCCCCCCOS(=O)(=O)O
[1]
  outcome: inactive
[2]
  outcome: inactive
[3]
  outcome: inactive
[4]
  outcome: inactive
[5]
  outcome: inactive
[6]
  outcome: inactive
[7]
  outcome: inactive
[8]
  outcome: inactive
[9]
  outcome: inactive

## O=C1NS(=O)(=O)c2ccccc21
[1]
  outcome: inactive
[2]
  outcome: inactive
[3]
  outcome: inactive
[4]
  outcome: inactive
[5]
  outcome: inactive
[6]
  outcome: inactive
[7]
  outcome: inactive
[8]
  outcome: inactive
[9]
  outcome: inactive

## CCCCC=O
[1]
  outcome: inactive
[2]
  outcome: inactive
[3]
  outcome: inactive
[4]
  outcome: inactive
[5]
  outcome: inactive
[6]
  outcome: inactive
[7]
  outcome: inactive
[8]
  outcome: inactive
[9]
  outcome: inactive

## N=C(N)c1ccc(OCCCCCOc2ccc(C(=N)N)cc2)cc1
[1]
  outcome: inactive
[2]
  outcome: inactive
[3]
  AC50: 9.33 µM (active)
[4]
  AC50: 32.6 µM (active)
[5]
  AC50: 30 µM (active)
[6]
  outcome: inactive
[7]
  AC50: 30 µM (active)
[8]
  AC50: 4.81 µM (active)
[9]
  AC50: 24.2 µM (active)

## CCCCc1oc2ccccc2c1C(=O)c1cc(I)c(OCCN(CC)CC)c(I)c1
[3]
  AC50: 43.8 µM (active)
[5]
  AC50: 15.7 µM (active)
[6]
  outcome: inactive
[7]
  AC50: 20.7 µM (active)
[10]
  AC50: 33.5 µM (active)
[9]
  AC50: 17.2 µM (active)

## O=C(c1ccccc1)c1ccccc1
[3]
  outcome: inactive
[5]
  outcome: inactive
[6]
  outcome: inactive
[7]
  outcome: inactive
[10]
  outcome: inactive
[9]
  outcome: inactive

## CCCCC(CC)C(=O)O (stereo not given)
[1]
  outcome: inactive
[2]
  outcome: inactive
[3]
  outcome: inactive
[4]
  outcome: inactive
[5]
  outcome: inactive
[6]
  outcome: inactive
[7]
  outcome: inactive
[8]
  outcome: inactive
[9]
  outcome: inactive

## CN(Cc1cnc2nc(N)nc(N)c2n1)c1ccc(C(=O)N[C@@H](CCC(=O)O)C(=O)O)cc1
[1]
  outcome: inactive
[2]
  outcome: inactive
[3]
  outcome: inactive
[4]
  outcome: inactive
[5]
  outcome: inactive
[6]
  outcome: inactive
[7]
  outcome: inactive
[8]
  outcome: inactive
[9]
  outcome: inactive

## CCCCCCCCCCCCCCC
[1]
  outcome: inactive
[2]
  outcome: inactive
[3]
  outcome: inactive
[4]
  outcome: inactive
[5]
  outcome: inactive
[6]
  outcome: inactive
[7]
  outcome: inactive
[8]
  outcome: inactive
[9]
  outcome: inactive

## CN(C)CCOC(c1ccccc1)c1ccccc1
[3]
  outcome: inactive
[5]
  outcome: inactive
[6]
  outcome: inactive
[7]
  outcome: inactive
[9]
  AC50: 90.8 µM (active)

## OCC(CO)(CBr)CBr
[1]
  outcome: inactive
[2]
  outcome: inactive
[3]
  outcome: inactive
[4]
  outcome: inactive
[5]
  outcome: inactive
[6]
  outcome: inactive
[7]
  outcome: inactive
[8]
  outcome: inactive
[9]
  outcome: inactive

## CS(=O)(=O)c1ccc([C@@H](CC2CCCC2)C(=O)Nc2cnccn2)cc1Cl
[3]
  outcome: inactive
[5]
  outcome: inactive
[6]
  outcome: inactive
[7]
  outcome: inactive
[10]
  outcome: inactive
[9]
  outcome: inactive

## CC(=O)Nc1ccc(O)cc1
[3]
  outcome: inactive
[5]
  outcome: inactive
[6]
  outcome: inactive
[7]
  outcome: inactive
[9]
  outcome: inactive

## Cc1[nH]nc2c1N=C(c1ccccc1Cl)c1cc([N+](=O)[O-])ccc1N2
[1]
  AC50: 0.364 µM (active)
[2]
  AC50: 0.512 µM (active)
[3]
  AC50: 0.0391 µM (active)
[4]
  outcome: inactive
[5]
  outcome: inactive
[6]
  AC50: 100 µM (active)
[7]
  AC50: 1.09 µM (active)
[8]
  AC50: 0.279 µM (active)
[9]
  AC50: 1.49 µM (active)

## O=C(CCCN1CCC(O)(c2ccc(Cl)cc2)CC1)c1ccc(F)cc1
[3]
  AC50: 87.4 µM (active)
[5]
  AC50: 34.5 µM (active)
[6]
  outcome: inactive
[7]
  AC50: 46 µM (active)
[10]
  AC50: 98.3 µM (active)
[9]
  AC50: 34.7 µM (active)
